# Experimental data published in PubChem BioAssay (NCI).
# Where “and” joins values, the source holds several entries; their conditions need not be identical. Equal entries are not always repeated. About 83,000 compounds went through this panel and 20% of them were active in at least one assay; those are over-represented in the sample as a whole.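 Each cell line was grown in a 96-well plate and treated with one concentration of compound for 48 hours. Values below 10 were considered active.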 Calls of active or inactive are those of the source.
# Columns and labels:
# Assay in all cases: NCI-60 one-dose screen, 48 h (100 = growth as untreated, 0 = no growth, -100 = all killed)
# Details in all cases: 10 µM unless noted
# SR leukemia = test system: SR leukemia
# RPMI-8226 leukemia = test system: RPMI-8226 leukemia
# OVCAR-8 ovarian = test system: OVCAR-8 ovarian
# OVCAR-5 ovarian = test system: OVCAR-5 ovarian
# OVCAR-4 ovarian = test system: OVCAR-4 ovarian
# SK-OV-3 ovarian = test system: SK-OV-3 ovarian
# IGROV1 ovarian = test system: IGROV1 ovarian
# OVCAR-3 ovarian = test system: OVCAR-3 ovarian
# HS 578T breast = test system: HS 578T breast
# NCI/ADR-RES ovarian = test system: NCI/ADR-RES ovarian
# T-47D breast = test system: T-47D breast
# BT-549 breast = test system: BT-549 breast
# MDA-MB-435 melanoma = test system: MDA-MB-435 melanoma
# SW-620 colon = test system: SW-620 colon
# MCF7 breast = test system: MCF7 breast
# HCT-116 colon = test system: HCT-116 colon
# HCC-2998 colon = test system: HCC-2998 colon
# KM12 colon = test system: KM12 colon
SMILES,growth (SR leukemia),growth (RPMI-8226 leukemia),growth (OVCAR-8 ovarian),growth (OVCAR-5 ovarian),growth (OVCAR-4 ovarian),growth (SK-OV-3 ovarian),growth (IGROV1 ovarian),growth (OVCAR-3 ovarian),growth (HS 578T breast),growth (NCI/ADR-RES ovarian),growth (T-47D breast),growth (BT-549 breast),growth (MDA-MB-435 melanoma),growth (SW-620 colon),growth (MCF7 breast),growth (HCT-116 colon),growth (HCC-2998 colon),growth (KM12 colon)
N#CC1=C(N)Oc2c(sc3c(Br)cccc23)C1c1ccccn1 (stereo unspecified),12.7% (inactive),30% (inactive),53.8% (inactive),72% (inactive),88.6% (inactive),27.2% (inactive),43.1% (inactive),14.3% (inactive),45.5% (inactive),14.6% (inactive),34.3% (inactive),31.4% (inactive),77.4% (inactive),34.8% (inactive),18.8% (inactive),27.9% (inactive),72.9% (inactive),34.9% (inactive)
CCN1C(=S)N(CC)C2C1NC(=S)N2/N=C/C=C/c1ccccc1 (stereo unspecified),20% (inactive),41.4% (inactive),41.6% (inactive),54.5% (inactive),61% (inactive),35.5% (inactive),37.9% (inactive),3.77% (active),12.1% (inactive),15.4% (inactive),36.9% (inactive),47.5% (inactive),-39% (active),28% (inactive),17.8% (inactive),22.8% (inactive),56.7% (inactive),22% (inactive)
[2H]C([2H])([2H])Oc1cccc(/C=C/C(=O)/C=C(/C=C/c2cccc(OC([2H])([2H])[2H])c2OC([2H])([2H])[2H])OB(F)F)c1OC([2H])([2H])[2H],23.3% (inactive),46% (inactive),20.6% (inactive),106% (inactive),71.5% (inactive),105% (inactive),73.3% (inactive),39.2% (inactive),91.9% (inactive),50.6% (inactive),50.6% (inactive),86.2% (inactive),57% (inactive),46.7% (inactive),26.2% (inactive),41.5% (inactive),122% (inactive),92.2% (inactive)
Nc1[nH]nc(Nc2ccccc2)c1-c1nc2ccccc2s1,13.6% (inactive),24% (inactive),38.4% (inactive),34.5% (inactive),29.5% (inactive),48.8% (inactive),28.5% (inactive),25.3% (inactive),47.2% (inactive),30% (inactive),2.9% (active),38.1% (inactive),22.8% (inactive),15.5% (inactive),12.4% (inactive),3.73% (active),18.3% (inactive),15.6% (inactive)
CCC(=C(c1ccc(OCCCN(C)C)cc1)c1ccc(OCCCN(C)C)cc1)c1ccc(Cl)cc1,-48.2% (active),-55.4% (active),-76.3% (active),-89.3% (active),-85.8% (active),-88.2% (active),-84.9% (active),-84.6% (active),-77.4% (active),-84.9% (active),-66.8% (active),-92.6% (active),-95.5% (active),-73.7% (active),-79.2% (active),-94% (active),-80.8% (active),-78.7% (active)
Cc1ccc(NC(=O)c2ccc(CN3CCN(C)CC3)cc2)cc1Nc1nccc(-c2cccnc2)n1,85.4% (inactive) and -22.5% (active),87.4% (inactive) and 38.3% (inactive),91.6% (inactive) and 67.7% (inactive),123% (inactive) and 97.5% (inactive),100% (inactive) and 93.1% (inactive),106% (inactive) and 107% (inactive),119% (inactive) and 98.3% (inactive),110% (inactive) and 84% (inactive),90.1% (inactive),101% (inactive) and 91.4% (inactive),81.4% (inactive) and 57.8% (inactive),105% (inactive) and 61.1% (inactive),92.6% (inactive) and 77.7% (inactive),110% (inactive) and 88.6% (inactive),91.9% (inactive) and 55.7% (inactive),81.4% (inactive) and 55.1% (inactive),122% (inactive) and 96.8% (inactive),107% (inactive) and 69% (inactive)
C[C@]12CCc3c(ccc4cc(O)ccc34)[C@@H]1C[C@H](O)[C@@H]2O,110% (inactive),97.1% (inactive),94% (inactive),104% (inactive),106% (inactive),106% (inactive),103% (inactive),96.7% (inactive),84.9% (inactive),96% (inactive),98.8% (inactive),94.7% (inactive),99% (inactive),96.4% (inactive),132% (inactive),104% (inactive),109% (inactive),108% (inactive)
